From PubChem BioAssay
KB-V1 cytotox: kills drug-selected multidrug resistant KB-V1 cells | KB-V1 MDR cells viability, CellTiter-Glo, 72 h | Potency, µM (top dose mostly 46.1 µM), actives largely listed as cytotoxic | 400,000 tested, 3.4% active | AID 1347076; also: % is scaled to controls: 0 for no effect and ±100 for the full control effect; nearly all actives have a fitted effect of over 60% in size
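KB-V1 MDR subline cells in DMEM (phenol-red free, 10% FBS) exposed to compounds in qHTS concentration series for 72 h at 37 degrees C. Viability read by CellTiter-Glo luminescence; concentration-effect curves fitted after normalization and correction.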
HepG2 viability: counter-screen for TGF-b inhibitors: cytotoxicity in HepG2 cells | HepG2 CAGA-GFP viability, ATP luminescence, 18 h | Potency, µM (doses to about 46.1 µM), for inactives: top-dose activity change, negative = cytotoxicity, hits mostly cytotoxic | 410,000 tested, 0.76% active | AID 588856
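CellTiter-Glo luminescence gave cytotoxicity after 18 hours at 37 degrees C. The cells were HepG2 CAGA-GFP in 1% FBS DMEM, stimulated with 500 pg/mL TGF-beta after compound addition. %Activity was normalised to no-cell wells (complete cell-killing) and DMSO (no toxicity), and curves were fitted and classified.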
KB-3-1 tox: kills parental KB-3-1 adenocarcinoma cells; KB-3-1 viability, CellTiter-Glo ATP luminescence, 72 h; Potency, µM (titrated, usually from 46.1 µM), usual class: cytotoxic; AID 1347075; 400,000 tested, 1.4% active; also: % is scaled to controls: 0 for no effect and ±100 for the full control effect; nearly all actives have a fitted effect of over 60% in size
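Cells are dispensed, compounds pinned in, plates held at 37 °C for 72 h, then CellTiter-Glo is added and luminescence read after 10 minutes. Cell line: parental KB-3-1 in phenol-red-free DMEM, 10% FBS.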
S2 tox: reduces viability in counter-screen for ATXN expression inhibitors. 400,000 tested, 0.49% active. AID 651635. S2 cells (HEK-293 line with an ATXN2-luciferase reporter) viability, CellTiter-Fluor protease fluorescence, 24 h. Potency, µM (doses to about 56.7 µM), most hits filed as cytotoxic; also: nearly all actives have a fitted effect of over 40% in size
ATXN2 expr inh: reduces ATXN2 reporter expression in HEK-293 cells. HEK-293 ATXN2-luciferase reporter, luminescence, 24 h. 360,000 tested, 0.72% active. Potency, µM (doses to about 57 µM), inactives show at the highest dose activity change, negative = inhibition, usual class: inhibitors; also: % is scaled to controls: 0 for no effect and ±100 for the full control effect; nearly all actives have a fitted effect of over 55% in size
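ATXN2-luciferase reporter cells (luciferase flanked by upstream and downstream ATXN2 gene portions) were treated 24 h at 37 °C with compounds at up to 57 uM. SteadyGlo luminescence gave expression; GF-AFC fluorescence gave viability.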
TGFb inhibitor: TGF-b pathway inhibition. HepG2 CAGA-GFP TGF-b/SMAD3 reporter, GFP fluorescence, 18 h; TGF-beta stimulated, 500 pg/mL final. Potency, µM (top dose mostly 46.1 µM), for inactives: at the highest dose activity, negative = inhibition, most hits filed as inhibitors. 410,000 tested, 1.2% active. AID 588855; also: % is scaled to controls: 0 for no effect and ±100 for the full control effect; nearly all actives have a fitted effect of over 65% in size
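Inhibition was scored as loss of TGF-beta-induced (500 pg/mL final, 18 hours, 37 degrees C) GFP in HEPG2 cells carrying a CAGA-GFP reporter, in DMEM with 1% FBS. Well GFP was summed per cell; Activity was normalised to unstimulated and stimulated DMSO wells, then concentration-response fitting.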
Starred values were filed as active, the others as inactive; i = inactive; ? = inconclusive; . = not tested or not shown. Only some compounds are listed: those with a hit (about 5.9% of all), similar ones and a draw of the others. Calls follow the shape of the dose curve; as a rule, active = well fitted curve in the direction sought with a large enough effect; inconclusive = small, poorly fitted or top-dose-only effect, or another doubt; inactive = no such curve, though single readings can be large; an effect the other way counts as inactive or inconclusive. Potency is read from the fitted curve at half-maximal effect.

SMILES | KB-V1 cytotox | HepG2 viability | KB-3-1 tox | S2 tox | ATXN2 expr inh | TGFb inhibitor
O=C(C1CC(=O)N(c2ccc3c(c2)OCCO3)C1)N1CCN(S(=O)(=O)c2cccc(F)c2)CC1 (stereo not given) | 21µM* | 4% | i | ? | -9% | ?
COc1ccc(-n2nc(C(=O)NCC(=O)N3CCN(c4cccc(Cl)c4)CC3)c3ccccc3c2=O)c(OC)c1 | 12µM* | -9% | i | i | -3% | -5%
Cc1ccc(NC(=O)c2ccc3oc(=O)c(S(=O)(=O)c4ccccc4)cc3c2)cc1C | i | -95% | i | i | -1% | -4%
COc1ccc(-c2noc(-c3ccccc3C(=O)Nc3cccnc3)n2)cc1OC | i | -3% | i | ? | 7% | 0%
Cc1nc(SCC(=O)N2CCCCCC2)c2c(=O)n(C)c(=O)n(CC(C)C)c2n1 | i | -48% | ? | i | . | 16µM*
CCCN(CCC)CCNC(=O)c1cc2c(-c3ccccc3F)nn(C)c2s1 | ? | -22% | i | ? | ? | ?
Cc1ccc(S(=O)(=O)N(C)CCCC(=O)Nc2ccc(C)cc2C)cc1 | 21µM* | -19% | i | i | -4% | ?
Cc1ccc(S(=O)(=O)NCCc2nnc3ccc(SCC(=O)Nc4ccc(F)cc4F)nn23)cc1 | i | -10% | i | . | . | 19%
CCOc1ccc(Cl)cc1S(=O)(=O)N1CCN(c2ccc(F)cc2)CC1 | i | -28% | i | i | ? | -2%
COc1ccc(N2CCN(C(=O)c3cccc(NC(=O)c4nsc5ccccc45)c3)CC2)cc1 | i | -23% | i | ? | 6% | 0%
CCn1ccc2cc(S(=O)(=O)N3CCC(C(=O)NCCc4ccccc4)CC3)ccc21 | i | 7% | i | i | 3% | ?
CCCC(=O)NC(NC(=S)Nc1ccc(N=Nc2ccccc2)cc1)C(Cl)(Cl)Cl (stereo not given) | 18µM* | -57% | 15µM* | . | ? | ?
Cc1cc(Cl)ccc1NC(=O)CN1C(=O)C(=O)c2ccccc21 | i | -31% | i | i | -5% | -14%
COc1cc(/C=C/c2nc3ccccc3c(=O)[nH]2)cc(OC)c1OC | i | 5% | 2.9µM* | i | 22% | 6%
COc1cccc(CNC(=O)C23CN(Cc4ccccc4)CC2C(c2ccc([N+](=O)[O-])cc2)=NO3)c1 (stereo not given) | 13µM* | 14% | i | i | 8% | 9%
N#C/C(=C(/O)CCl)c1nc2c(s1)CCc1ccccc1-2 | 15µM* | -67% | 4.1µM* | i | -49% | ?
CCCCOc1c(C(=O)c2c(F)cc(C)cc2F)cnc2n[nH]cc12 | . | . | . | . | 9.7µM* | .
O=C(CS)Nc1ccccc1 | . | . | . | i | 19% | .
CC(/C=N/NC(=O)c1nnn(-c2nonc2N)c1CN(C)C)=C\c1ccco1 | i | -9% | i | i | -9% | 11%
COc1cccc(-c2sc3ccccc3c2-c2ccc(OCCN(C)C)cc2)c1 | ? | 11µM* | ? | . | 22µM* | ?
CCc1ccccc1NC(=O)Cn1c(=O)n(Cc2ccco2)c(=O)c2sc3ccccc3c21 | i | -13% | i | i | 0% | -4%
Cc1ccc(CN2CCCn3nc(C(=O)NCC(C)c4ccccc4)cc3C2=O)cc1 (stereo not given) | i | -44% | i | i | -24% | -29%
CCOC(=O)c1c(C)[nH]c(C(=O)COC(=O)COc2ccc(OC)cc2)c1C | 18µM* | 2% | i | i | -12% | -4%
COC(=O)[C@@]12C[C@@H](CC(=O)NCCCCc3ccccc3)C(=O)N(Cc3ccc4c(c3)OCO4)C1=CCC(C)(C)C2 | 23µM* | . | ? | . | . | .
Cc1cc(=O)c2ccccc2n1CC(=O)NCc1ccccc1 | 4.6µM* | -23% | i | i | -16% | ?
SMILES | KB-V1 cytotox | HepG2 viability | KB-3-1 tox | S2 tox | ATXN2 expr inh | TGFb inhibitor
CC(C)Cn1c2c(c(O)c(C(=O)Nn3c(Cc4ccccc4)nc4ccccc4c3=O)c1=O)CCCC2 | ? | -9% | ? | i | -19% | 9%
COc1ccc(C(=O)CC(Nc2ccc([N+](=O)[O-])cc2)c2ccc(OC)cc2)cc1 (stereo not given) | 10µM* | -2% | i | i | 6% | 3%
COc1ccccc1-c1ccnc(-n2ncc(C(=O)N[C@H]3CCCCNC3=O)c2C2CC2)n1 | . | . | . | i | . | .
COc1cccc(NS(=O)(=O)c2ccc3[nH]cc(C(=O)NC4CCCCC4)c(=O)c3c2)c1 | ? | -48% | i | i | ? | ?
CC1CCN(c2ccc(-c3cccc(NC(=O)C(F)(F)F)c3)nn2)CC1 | ? | 20µM* | ? | i | ? | 2%
Cc1ccc(C(=O)NCCc2nnc3n2CCN(C(=O)c2ccnc(Cl)c2)CC3)cc1 | . | . | . | i | . | .
Cc1cccc(C)c1NC(=O)c1c(O)c2ccccc2[nH]c1=O | ? | -33% | 18µM* | i | -2% | -15%
COc1ccccc1NC(=O)CSc1nnc2c3ccccc3n(C(C)C)c2n1 | . | -22% | . | . | . | -3%
Cc1ccc(NC(=O)CSc2nccn2Cc2ccc3c(c2)OCO3)c(C)c1 | . | -16% | . | . | . | -4%
CCCCc1nc2ccccc2n2c(-c3ccc(C)cc3)c3c(=O)n(C)c(=O)n(C)c3c12 | i | 6% | i | i | -5% | -2%
O=C1CC(N2CCN(C/C=C/c3ccccc3)CC2)C(=O)N1CCc1ccccc1 (stereo not given) | 12µM* | -29% | i | i | ? | ?
CCOc1ccccc1CNC(=O)CCCn1c(=O)c2cccn2c2ccc(F)cc21 | . | -9% | . | . | . | 0%
Oc1ccc(C[C@@H](CN2CCC[C@@H]2CN2C(=S)NC[C@@H]2Cc2ccccc2)N2C[C@H](Cc3ccccc3)N(CCc3ccccc3)C2=S)cc1 | i | -51% | i | ? | -12% | -6%
Cc1ccc(-n2[nH]c3c4c(ccc3c2=O)C(=O)c2ccccc2C4=O)cc1 | i | -7% | i | i | -19% | 9%
C=CCN(C(=O)CSC1=NC(=O)CN1C(C)=O)c1nc(C)c(-c2ccccc2)s1 | i | -14% | i | i | 2% | 13µM*
Cc1ccc(CNc2ccc3c(c2)OCO3)cc1 | ? | 13µM* | ? | i | 32% | -1%
CS(=O)(=O)c1ccc(Nc2nc(C(N)Cc3ccc(F)cc3)cs2)cc1 (stereo not given) | i | -42% | i | i | -20% | ?
